# LANA DNA inh – inhibitors of KSHV LANA C-terminal domain DNA binding | inhibition, % at 9 µM | hit rate 0.078% among 340,000 | MBP-C-LANA/FAM-LBS DNA binding, fluorescence polarization | AID 504423;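 active = highest replicate inhibition at or above 60% at 9 µM, even if other replicates fall short; inactive = all replicates below 60% inhibition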
# LANA-H2A inh – blocks KSHV LANA binding to histone H2A/H2B; hit rate 0.6% among 320,000; cell-free LANA-H2A/H2B peptide, fluorescence polarization; inhibition, % (concentration not given with the values); in the data active = inhibition mostly above about 10%, no sharp cut-off; inactive = mostly below about 6.7%
# Target sequence (Q9QR71 whole entry, looked up): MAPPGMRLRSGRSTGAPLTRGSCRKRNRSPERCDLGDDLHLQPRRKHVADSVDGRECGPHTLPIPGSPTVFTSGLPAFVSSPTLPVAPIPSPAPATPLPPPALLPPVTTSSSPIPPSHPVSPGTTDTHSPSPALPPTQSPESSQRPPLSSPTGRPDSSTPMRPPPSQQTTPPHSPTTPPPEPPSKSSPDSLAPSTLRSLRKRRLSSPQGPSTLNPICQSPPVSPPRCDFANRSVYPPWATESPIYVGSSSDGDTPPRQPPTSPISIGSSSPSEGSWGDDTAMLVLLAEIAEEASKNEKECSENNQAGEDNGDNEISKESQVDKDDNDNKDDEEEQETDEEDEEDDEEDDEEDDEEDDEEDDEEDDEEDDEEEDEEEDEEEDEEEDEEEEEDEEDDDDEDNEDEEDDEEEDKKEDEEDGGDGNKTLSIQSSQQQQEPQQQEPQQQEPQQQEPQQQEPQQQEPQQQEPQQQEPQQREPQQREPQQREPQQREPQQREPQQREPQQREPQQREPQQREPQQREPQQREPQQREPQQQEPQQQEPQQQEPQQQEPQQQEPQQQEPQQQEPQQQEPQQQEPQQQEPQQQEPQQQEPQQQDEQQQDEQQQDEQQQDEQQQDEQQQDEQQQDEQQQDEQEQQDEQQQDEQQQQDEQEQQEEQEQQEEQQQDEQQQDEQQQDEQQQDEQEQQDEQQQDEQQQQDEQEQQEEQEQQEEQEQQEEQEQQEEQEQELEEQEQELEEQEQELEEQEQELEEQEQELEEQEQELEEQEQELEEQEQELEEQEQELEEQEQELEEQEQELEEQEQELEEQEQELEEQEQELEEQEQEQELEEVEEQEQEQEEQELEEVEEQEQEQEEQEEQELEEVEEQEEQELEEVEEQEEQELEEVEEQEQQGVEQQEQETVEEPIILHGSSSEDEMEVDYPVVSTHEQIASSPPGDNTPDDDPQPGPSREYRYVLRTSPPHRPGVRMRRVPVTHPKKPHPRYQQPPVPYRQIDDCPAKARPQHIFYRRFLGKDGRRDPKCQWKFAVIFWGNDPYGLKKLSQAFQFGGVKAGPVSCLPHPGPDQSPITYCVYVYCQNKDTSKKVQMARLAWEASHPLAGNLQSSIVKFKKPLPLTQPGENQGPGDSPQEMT
# RTF Ca sens act – cardiac RTF calcium sensitization; P19429+P45379; IANBD-labeled TnC RTF fluorescence at EC20 calcium; 0% EC20 calcium, 100% full calcium; activation, % at 7.2 µM; hit rate 0.24% among 340,000; AID 493008;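 active = activation above the mean over all tested compounds plus 3 SD, cut at about 30% in these data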;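 note: rise in fluorescence read as greater calcium sensitivity of cardiac thin filaments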
# Keap1 Nrf2 FP – Keap1-Nrf2 (human) interaction inhibition | Q14145 | Keap1 Kelch-Nrf2 peptide fluorescence polarization, 1536-well | inhibition, % at 9.4 µM | hit rate 0.15% among 340,000; in the data active = inhibition above about 12%;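 note: human Keap1 Kelch domain with fluorescein labeled Nrf2 9mer peptide probe; higher means more block of Keap1 binding to Nrf2 peptide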
# Cardiac RTF inh – cardiac RTF calcium desensitization | P19429+P45379 | IANBD-labeled cardiac RTF, Ca2+ fluorescence | inhibition, % at 7.15 µM | hit rate 0.12% among 340,000;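 active = inhibition above the mean inhibition of all tested compounds plus 3 SD, cut at about 17% in these data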;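 note: assay run at fixed EC70 calcium of 1.6 mM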
# Hits are given with their value; i = inactive; nt = no result shown; + = active, no number. The list is not random: actives were taken first. Their share in the collection is about 0.98%.
SMILES,LANA DNA inh,LANA-H2A inh,RTF Ca sens act,Keap1 Nrf2 FP,Cardiac RTF inh
O=C(CCN1C(=O)CSc2ccccc21)Nc1ccc(OC(F)(F)F)cc1,i,+,i,i,i
COc1ccc(NC(=O)N(C)C[C@H]2Oc3c(NC(=O)C4CC4)cccc3C(=O)N([C@H](C)CO)C[C@@H]2C)cc1,i,i,i,i,i
Cc1occc1C(=O)N(Cc1nc(-c2ccccc2)no1)C(C)C,i,16,i,i,i
CC(CCc1ccccc1)NC(=O)COC(=O)c1ccccc1O (configuration not stated),i,i,i,i,i
O=C(Cc1cccs1)Nc1cccc(C(=O)Nc2ccc(C(=O)O)cc2)c1,i,51,nt,i,nt
O=C(Cc1cccs1)Nc1ccc(C(=O)O)cc1,i,i,i,i,i
CC(=O)c1nn(-c2cccc(C)c2)cc1C(=O)c1cccc(Br)c1,i,i,i,i,i
CCN(CCCc1ccccc1)CCCc1ccccc1,i,38,i,i,i
O=C(CCC(=O)N1CCOCC1)NCc1cccc(C(F)(F)F)c1,i,22,i,i,i
Cc1nn(C)c(C)c1N1C(=O)c2cccc3c(Br)ccc(c23)C1=O,i,i,i,i,i
Nc1ncnc2c1C(c1ccccc1)c1c(ccc3ccccc13)O2 (configuration not stated),i,i,i,i,i
CC1CCN(C(=O)CCc2nnc3ccc(N4CCC5(CC4)OCCO5)nn23)CC1,i,i,i,i,i
Cc1cc(NC(=O)COC(=O)c2nccnc2N)n(-c2ccccc2)n1,i,i,i,i,i
CC(=O)Nc1ccc(C(=O)NC2CCCC2)cc1,i,i,i,i,i
O=C(CN1C(=O)C2CC=CCC2C1=O)NCC1COc2ccccc2O1 (configuration not stated),i,51,i,i,i
Cc1cc(Cl)nc(Cl)c1C(=O)NCc1ccc(Cl)cc1,i,i,i,i,i
COc1ccc(C)c2sc(NC(=O)CCS(=O)(=O)c3ccccc3)nc12,i,103,i,i,i
CC1CCN(C(=O)CN2C(=O)NC3(CCC(C)CC3)C2=O)CC1 (configuration not stated),i,i,i,i,i
COCCN1C=C2C(=O)C(C)(OC(=O)CCc3ccccc3)C(=O)C=C2C=C1c1ccc(C#N)cc1 (configuration not stated),i,101,i,i,i
Cc1ccc(-c2nc3ccccc3nc2-c2ccccc2)cc1,i,i,i,i,i
COc1ccc(C(=O)CCN2CCCCCC2)cc1,i,12,i,i,i
COc1ccc(/C=C/C(=O)O/N=C(\N)c2ccccn2)cc1OC,i,21,i,i,i
Cc1ccc2c(c1)C(=O)N1[C@H]3c4cc(C)ccc4OC[C@@H]3[C@H](c3ccccc3)[C@]1(C)C(=O)N2,i,104,i,i,i
Cn1c(N)c(C(c2ccccc2)c2c(N)n(C)c(=O)n(C)c2=O)c(=O)n(C)c1=O,i,29,i,i,i
CCOC(=O)[C@H]1[C@H]2COc3ccc(Cl)cc3[C@@H]2N2C(=O)c3cc(Br)ccc3NC(=O)[C@@]12C,i,17,i,i,i
SMILES,LANA DNA inh,LANA-H2A inh,RTF Ca sens act,Keap1 Nrf2 FP,Cardiac RTF inh
CCn1cc(C(=O)NCCCN2CCN(C)CC2)c(=O)c2cc(S(=O)(=O)N3CCc4ccccc4C3)ccc21,i,i,i,i,i
O=c1cc(-c2ccc(O)c(O)c2)oc2cc(O)c([C@@H]3O[C@H](CO)[C@@H](O)[C@H](O)[C@H]3O)c(O)c12,i,i,i,i,i
Cc1cccc(N=Cc2[nH]c3ccc(Br)c(Cl)c3c2O)c1,i,i,63,i,i
Clc1ccc(-c2nnc3sc(-c4ccc(Br)o4)nn23)c(Cl)c1,i,i,i,i,i
COc1cc(NC(=S)N2CCN(S(=O)(=O)c3ccc(C)cc3)CC2)cc(OC)c1,i,i,i,i,i
COc1ccc(-c2cc(=O)oc3cc(OCC(=O)NCCN4CCOCC4)ccc23)cc1,i,16,i,i,i
Cc1cc(C)cc(NC(=O)COC(=O)c2ccc3c(c2)OCCO3)c1,i,12,i,i,i
CCC(C)[C@H](NC(=O)NCCC1=CCCCC1)C(=O)O (some centres not stated),i,35,i,i,i
O=C(NC1CCSc2ccccc21)c1ccc(Cl)c(S(=O)(=O)N2CCOCC2)c1 (configuration not stated),i,i,i,i,i
CC(=O)NC(Cc1ccc(F)cc1)C(=O)NC1CCN(S(=O)(=O)c2ccccc2)CC1 (configuration not stated),i,i,i,i,i
Cc1ccc(S(=O)(=O)N2CCC(C(=O)OCC(=O)NC3(C#N)CCCCC3)CC2)cc1C,i,i,i,i,i
COc1ccc(OCCN2CCN(C(=O)c3ccc(OC(F)F)c(OC)c3)CC2)cc1,i,i,i,i,i
Cc1nn(CC(=O)N(C)c2c(N)n(Cc3ccccc3)c(=O)[nH]c2=O)c(C)c1[N+](=O)[O-],i,i,i,i,i
CCN(CC)CCNC(=O)c1ccc(CS(=O)(=O)c2ccccc2C)o1,i,i,i,i,i
CC1CC(C)(C)CC2(C1)NC(=O)N(CC(=O)Nc1cc(C(F)(F)F)ccc1N1CCCCC1)C2=O (configuration not stated),i,nt,i,i,i
O=C(Cc1cccs1)Nc1cc(S(=O)(=O)N2CCCCC2)ccc1Cl,i,82,i,i,i
COc1ccc(C(C(=O)NC(C)(C)C)N(CCC(C)C)C(=O)CCC(=O)Nc2cc(C)on2)cc1 (configuration not stated),i,19,i,i,i
Cn1c(NCc2cccs2)nc2ccccc21,i,22,i,i,i
O=C(O)CCC(=O)N1CCN(c2ncccn2)CC1,i,i,i,i,i
CCN1/C(=C/c2ccc3cc(C)ccc3[n+]2CC)Sc2ccc3sccc3c21,i,i,36,i,i
CC(C)n1cc(CN2CCC(Oc3ccc(C(=O)N4CCCC4)cc3)CC2)cn1,i,49,i,i,i
CCOc1ccc(NC(=O)CCN2C(=O)C3CCCCC3C2=O)cc1OCC (configuration not stated),i,i,i,i,i
COc1cc(OC)c(NC(=O)c2cc3ccccc3cc2O)cc1Cl,i,nt,32,i,i
CC1(OC(=O)CCc2ccccc2)C(=O)C=C2C=C(c3ccc(C#N)cc3)N(Cc3ccccc3)C=C2C1=O (configuration not stated),i,i,i,i,i
CCc1ccc(CNC(=O)CN2C(=O)COc3ccccc32)cc1,i,12,i,i,i
CSc1ccc(S(=O)(=O)NCC(=O)OCC(=O)N(Cc2ccccc2)C(C)C)cc1[N+](=O)[O-],i,i,i,i,i
CCOC(=O)C1CCCN(C(=O)c2cc(CN3C(=O)c4ccccc4C3=O)ccc2OC)C1 (configuration not stated),i,28,i,i,i
COc1ccc2c(c1)c(/C=C/c1cc[n+](C)cc1)cn2C,i,i,75,i,i
CCN1/C(=C/c2ccc3cc(C)cc(C)c3[n+]2CC)Sc2cc(C)ccc21,i,nt,66,i,i

# High-throughput results: PubChem, several laboratories
